Experiment [1] relates to XIP peptide (Xip251-270) binding. Kind of experiment: small-molecule binders of XIP peptide, primary screen, biochemical, small-molecule microarray, fluorescence 635/667 nm, 0.1 µg/mL protein (AID 1182). Conditions: fluorescent protein binding, 635 nm, higher = more signal, called active from +8 up or from −8 down.
In experiment [2] the test system is XIP peptide (Xip251-270). Kind of experiment: small-molecule binders of XIP peptide, primary screen, biochemical, small-molecule microarray, fluorescence 635/667 nm, 0.5 µg/mL protein (AID 1183). Conditions: small-molecule microarray binding, fluorescence 635 nm; higher = more signal.
The nature of experiment [3]: Plasmodium falciparum growth inhibition, primary screen, strain 3D7, DAPI fluorescence, 100 nL (AID 1184).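 Also: parasites grown inside human red blood cells in medium with human serum.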 As to conditions: P. falciparum 3D7 growth, 3 d, higher = more signal.
Experiment [4] addresses Homeobox protein Hox-A13 (Mus musculus) (UniProt Q62424). Kind of experiment: inhibitors of HoxA13-DNA binding, primary screen, biochemical, fluorescence polarization, labeled oligonucleotide (AID 1185). Conditions: 15 min, higher = more signal, called active from +8 up or from −8 down.

Calls of active or inactive are those of the source.

Chain of Homeobox protein Hox-A13 (Mus musculus) (Q62424 whole entry, looked up): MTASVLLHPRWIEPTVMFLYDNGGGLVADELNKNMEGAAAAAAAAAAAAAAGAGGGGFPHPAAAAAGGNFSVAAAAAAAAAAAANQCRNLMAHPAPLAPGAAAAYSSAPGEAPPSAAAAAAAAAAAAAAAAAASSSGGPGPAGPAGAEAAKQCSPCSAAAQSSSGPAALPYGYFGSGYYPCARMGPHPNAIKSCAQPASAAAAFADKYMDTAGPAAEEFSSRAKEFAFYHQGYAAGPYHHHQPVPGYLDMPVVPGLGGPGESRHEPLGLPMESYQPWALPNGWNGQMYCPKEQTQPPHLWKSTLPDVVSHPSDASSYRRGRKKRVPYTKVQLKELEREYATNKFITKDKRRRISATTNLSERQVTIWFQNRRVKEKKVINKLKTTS

With `CC(CCN1CCCCc2nc(C)c(C)cc21)=NOC[C@@H](O)COCc1ccco1`, the composite z-score is 2.22 (inactive) in experiment [1] and 0.863 in experiment [2]. The z-score in experiment [3] was -0.246; in experiment [4], -4.37 (inactive).
On the same counts, the results for `C[C@@H]1C=CCC(=O)OC[C@H]2O[C@@H](C=C[C@@H]2O)[C@H](C)C=CCC(=O)OC1` are 1 (inactive), 0.538, 0.387 and -0.659 (inactive).
In the same order, the values of `CC(C)(C)N1C(=O)[C@H]2[C@H]3[C@H](O)[C@H](O)CC(=NOCc4ccccc4)[C@H]3CC[C@H]2C1=O` are 0.082 (inactive), -0.112, 0.195 and -4.16 (inactive).
On the same counts, the results for `CO[C@H]1COC(=O)[C@H](C)NC(=O)CC=C[C@@H](C)[C@H](OC)COC(=O)[C@@H](OCc2ccccc2)C=C[C@@H]1C` are -0.296 (inactive), -0.54, 0.112 and -0.22 (inactive).
Turning to `CC[C@@H](c1ccccc1)n1c(=O)n2n(c1=O)[C@H]1[C@H](O)[C@@H]3O[C@@H]3C(=NOC[C@@H](O)COCc3ccco3)[C@H]1CC2`, the composite z-score in experiment [1] was -0.0593 (inactive); in experiment [2], -0.268. Moreover, the z-score was -0.949 in experiment [3] and -3.57 (inactive) in experiment [4].
In the same order, the values of `C=CC1=C[C@H](O)[C@@H]2O[C@@H]2C12OCCCO2` are -0.49 (inactive), 0.343, -0.706 and -1.87 (inactive).
In the same order, the values of `CCOC(=O)[C@H](CC(C)C)NC(=O)CCC1CC(OC(=O)NCc2cccc3ccccc23)CC2(CCCC(COC(=O)NCCOc3ccccc3)O2)O1` (stereo not given in full) are 0.761 (inactive), 0.471, -1.81 and -3.36 (inactive).
On the same counts, the results for `CC(=O)OC[C@H]1O[C@H](CCON=C2[C@H]3CCn4c(=O)n(-c5ccccc5)c(=O)n4[C@H]3[C@H](O)[C@@H]3O[C@H]23)C=C[C@@H]1OC(C)=O` are 0.149 (inactive), -0.325, -0.374 and -1.83 (inactive).
Turning to `O=c1n(Cc2cc3c(cc2Cl)OCO3)c(=O)n2n1CC[C@@H]1C(=NOCc3ccccc3)[C@H]3O[C@H]3[C@@H](O)[C@@H]12`, the values for the composite z-score in experiment [1] and in experiment [2] were 0.0872 (inactive) and -0.0262, respectively. Also, the results for the z-score in experiment [3] and in experiment [4] were 0.0783 and 0.962 (inactive), respectively.
In the same order, the values of `C[C@H]1Cc2c(COc3ccccc3)nc3c(c2CO1)CN(CCOc1ccccc1)CC3` are -0.279 (inactive), 0.692, 0.668 and -5.49 (inactive).

(Values after PubChem BioAssay.)
